Out of some 5,500 compounds screened, about 2,000 (36%) were called active. Another 18% or so got no clear call; they are omitted. Rule as the data show it: active = normalized growth mostly below about 0.91 (no sharp cut-off); inconclusive = no clear call, values can overlap the other calls; inactive = mostly above about 0.92. This is one part of the list.
Test: chemical genetic growth profiling, strain panel (AID 1159580);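 also: tested at 20 µM; growth read once vehicle control cultures reached saturation at 30 °C; 1 = growth at the plate median or of vehicle wells; lower values mean less growth of the strain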
Conditions: S. cerevisiae deletion strains, growth OD

Measured: normalized growth

CC(=O)O[C@@H]1CC2C(C)(C)[C@H](O)C=C[C@]2(C)C2CC[C@@]3(C)[C@H](c4ccoc4)OC(=O)C4OC43[C@@]21C (stereo not given in full)
inactive: locus YAL021C, strain ccr4, hits give low values 1.02 | locus YAL026C, strain drs2, hits give low values 1.03 | locus YAL030W, strain snc1, hits give low values 1.01 | locus YBL061C, strain skt5, hits give low values 1.02 | locus YBR009C, strain hhf1, hits give low values 1.02 | locus YBR023C, strain chs3, hits give low values 1.03 | locus YBR171W, strain sec66, hits give low values 1.01 | locus YBR231C, strain swc5, hits give low values 1.02 | locus YBR279W, strain paf1, hits give low values 1.02 | locus YCL011C, strain gbp2, hits give low values 1.02 | locus YCL016C, strain dcc1, hits give low values 1.02 | locus YCL061C, strain MRC1, hits give low values 1.01 | locus YCL069W, strain vba3, hits give low values 1.02 | locus YCR088W, strain abp1, hits give low values 1.02 | locus YDL005C, strain med2, hits give low values 1.01 | locus YDL040C, strain nat1, hits give low values 1.02 | locus YDR001C, strain nth1, hits give low values 1.01 | locus YDR069C, strain doa4, hits give low values 1.04 | locus YDR137W, strain rgp1, hits give low values 1.03 | locus YDR159W, strain sac3, hits give low values 1.03 | locus YDR195W, strain ref2 1.06 | locus YDR297W, strain sur2, hits give low values 1.01 | locus YDR334W, strain swr1, hits give low values 1.02 | locus YDR335W, strain msn5, hits give low values 1.02 | locus YDR392W, strain spt3, hits give low values 0.963 | locus YEL003W, strain gim4, hits give low values 1.02 | locus YEL037C, strain rad23, hits give low values 1.02 | locus YEL061C, strain CIN8 (second series), hits give low values 1.01 | locus YER015W, strain faa2, hits give low values 1.02 | locus YER016W, strain bim1, hits give low values 1.02 | locus YER111C, strain swi4, hits give low values 1.02 | locus YER155C, strain BEM2 (second series), hits give low values 1.03 | locus YFR010W, strain ubp6, hits give low values 1.03 | locus YGL167C, strain pmr1, hits give low values 1.02 | locus YGL173C, strain kem1, hits give low values 1.02 | locus YGL227W, strain vid30, hits give low values 1.02 | locus YGL240W, strain doc1, hits give low values 1.02 | locus YGL253W, strain hxk2, hits give low values 1.01 | locus YHR013C, strain ard1, hits give low values 1.04 | locus YHR027C, strain rpn1, hits give low values 1.02 | locus YHR030C, strain SLT2, hits give low values 0.999 | locus YHR079C, strain IRE1, hits give low values 0.99 | locus YHR142W, strain chs7, hits give low values 1.02 | locus YJL092W, strain hpr5, hits give low values 1.02 | locus YJL095W, strain BCK1 (second series), hits give low values 1.02 | locus YJL095W, strain BCK1, hits give low values 1 | locus YJL115W, strain asf1, hits give low values 1.02 | locus YJL129C, strain trk1, hits give low values 1.04 | locus YJL154C, strain vps35, hits give low values 1.01 | locus YJL164C, strain tpk1, hits give low values 0.998 | locus YJL166W, strain qcr8, hits give low values 1.01 | locus YJL187C, strain SWE1, hits give low values 1.01 | locus YJR066W, strain TOR1, hits give low values 0.963 | locus YKL160W, strain elf1, hits give low values 1.01 | locus YKR026C, strain gcn3, hits give low values 0.998 | locus YKR091W, strain srl3, hits give low values 1.02 | locus YLL001W, strain dnm1, hits give low values 1.01 | locus YLL026W, hits give low values 1.02 | locus YLL041C, strain sdh2, hits give low values 1.01 | locus YLR027C, strain aat2, hits give low values 1.01 | locus YLR113W, strain HOG1, hits give low values 0.95 | locus YLR221C, strain rsa3, hits give low values 1.01 | locus YLR258W, strain gsy2, hits give low values 1.02 | locus YLR262C, strain YPT6 (second series), hits give low values 1.02 | locus YLR320W, strain mms22, hits give low values 1.01 | locus YLR342W, strain FKS1, hits give low values 1.03 | locus YLR357W, strain rsc2, hits give low values 1.03 | locus YLR370C, strain arc18, hits give low values 1.02 | locus YLR384C, strain iki3, hits give low values 1.02 | locus YML120C, strain ndi1, hits give low values 1.02 | locus YMR058W, strain fet3, hits give low values 1.02 | locus YMR125W, strain sto1, hits give low values 1.03 | locus YMR129W, hits give low values 1.01 | locus YMR205C, strain PFK2, hits give low values 1.02 | locus YMR231W, strain pep5, hits give low values 1.02 | locus YNL071W, strain lat1, hits give low values 1.02 | locus YNL183C, strain NPR1, hits give low values 0.955 | locus YNL209W, strain ssb2, hits give low values 1.02 | locus YNL248C, strain rpa49, hits give low values 1.01 | locus YNL322C, strain KRE1 (second series), hits give low values 1.02 | locus YNR049C, strain mso1, hits give low values 1.02 | locus YOR001W, strain rrp6, hits give low values 1.01 | locus YOR070C, strain gyp1, hits give low values 1.02 | locus YOR080W, strain dia2, hits give low values 1.03 | locus YOR083W, strain WHI5, hits give low values 1 | locus YOR106W, strain vam3, hits give low values 1.01 | locus YOR231W, strain MKK1, hits give low values 0.945 | locus YOR265W, strain rbl2, hits give low values 1.02 | locus YOR270C, strain vph1, hits give low values 1.04 | locus YOR290C, strain snf2, hits give low values 0.982 | locus YPL051W, strain arl3, hits give low values 1 | locus YPL078C, strain atp4, hits give low values 1.01 | locus YPL106C, strain sse1, hits give low values 1.04 | locus YPL240C, strain hsp82, hits give low values 1.02 | locus YPL256C, strain CLN2, hits give low values 0.962

Reference: PubChem BioAssay AID1159580 (chemical genetic matrix, 2015)
